The panel holds about 83,000 compounds, 20% with a hit somewhere; the sample as a whole holds those more often.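 Testing used 96-well plates and a 48-hour single-concentration exposure. Example: -40 means 40% of the starting cells died.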 Values without a mark were called inactive. Calls of active or inactive are those of the source. Rule for the calls: active = growth percent below 10; inactive = the rest.
test system: SF-295 CNS; assay: NCI-60 one-dose screen, 48 h (100 = growth as untreated, 0 = no growth, -100 = all killed); conditions: 10 µM unless noted

Structure (SMILES) | growth
O=c1ccc2nc(C(F)(F)F)nn(-c3ccccc3)c-2c1 | 91.9%
O=P(O)(O)OCC1OC(n2cnc3c(NCc4ccccc4)ncnc32)C(O)C1O (stereo not given) | 52.4%
Cc1cc2nc(-c3c(-c4ccc(F)cc4)nc4sccn34)[nH]c2cc1C | 92.5%
CCOC(=O)N1CCN(S(=O)(=O)c2oc(-c3ccc(Cl)cc3)nc2C#N)CC1 | 102%
CCCCCCCCn1ccc2cc(NC(=O)Cn3cc(CN4CCN(CC)CC4)nn3)ccc21 | 13.7%
CC12CCC(/C(=C/NNc3ccc([N+](=O)[O-])cc3[N+](=O)[O-])C1=O)C2(C)C (stereo not given) | 85.2%
COc1ccc(/C(C)=C(\c2ccc(OCCN3CCCCCC3)cc2)c2ccc(OC(=O)c3ccccc3)cc2)cc1 | 20.6%
O=C(N/N=C/c1ccc([N+](=O)[O-])cc1)c1ccc2nc(-c3ccc(Cl)cc3)[nH]c2c1 | 21.7%
COc1cc(/C=C\c2cc(/C=C\c3ccc(O)c(OC)c3)n(C(=O)CNc3ccc(Cl)cc3)n2)ccc1O | 72.8%
CN(C)c1ccc(-c2cc(-c3ccc(Nc4nc(Nc5ccc(Cl)cc5)nc(Nc5ccc(Cl)cc5)n4)cc3)nc(N)c2C#N)cc1 | 64%
Nc1ccc([N+](=O)[O-])cc1N=C/C=C/c1ccccc1 | 109%
Cc1nc2sc(C(=O)Nc3cccc(Cl)c3)c(N)c2cc1C(O)c1ccccc1 (stereo not given) | 28.8%
COc1cc(C2=NN(C(C)=O)C(c3ccc(N(C)C)cc3)C2)cc(OC)c1OC (stereo not given) | 95.1%
COc1cc2c(cc1O)[C@@]1(C)[C@H](c3ccccc3Br)OC(=O)N1CC2 | 102%
CC1(C)CC[C@]2(C(=O)O)CC[C@]3(C)C(=CC[C@@H]4[C@@]5(C)C[C@@H](Cc6cn([C@@H]7O[C@H](CO)[C@@H](O)[C@H](O)[C@H]7O)nn6)[C@H](O)C(C)(C)[C@@H]5CC[C@]43C)[C@@H]2C1 | 99.3%
COc1cccc(Nc2ccnc3[nH]c4ccc([N+](=O)[O-])cc4c23)c1 | 45.5%
N#Cc1c(NC(=O)c2cccs2)[n+]([O-])c2ccc(Cl)cc2[n+]1[O-] | 93.8%
O=C1Nc2ccc(F)cc2/C1=N/c1nnc(Sc2ccccc2)s1 | 108%
COc1ccc(/C=C/C(=O)c2ccc(NC(=O)CSc3nnc(-c4cc(-c5ccccc5)nc5ccccc45)n3-c3ccccc3)cc2)cc1 | 103%
CCN1C(=O)N(CC)C2C1NN=C1SCC(=O)N12 (stereo not given) | 100%

Structure (SMILES) | growth
CC(=O)N/C(=C1/OC(C(O)C(O)C(O)CO)CN1C)[P+](c1ccccc1)(c1ccccc1)c1ccccc1 (stereo not given) | 100%
CCOC(=O)Nc1nc2ccc(SCC(C)C)cc2s1 | 26.1%
NNC(=S)N/N=C/c1ccccn1 | 33.5%
Cc1[nH]c(/C=C/C(=O)c2ccc(C(F)(F)F)c(F)c2)c(C)c1C(=O)NCC(C)C | 90.9%
N#Cc1c(N2CCOCC2)nc(=S)[nH]c1-c1ccccc1 | 54.5%
Cc1cc(N2CCCCC2)nc(N2CCN(CC(=O)Nc3ccc4c(ccn4Cc4ccccc4)c3)CC2)n1 | 42.9%
CC(C)c1ccc(C(=O)Nc2sc3cc(O)ccc3c2C#N)cc1 | 22.2%
O=C(/C=C/C12c3ccccc3C(c3ccccc31)C1C(=O)NC(=O)C12)c1ccccn1 (stereo not given) | 16%
CC(C)CSc1oc(-c2ccccc2)nc1S(=O)(=O)c1ccccc1 | 84.3%
O=C(/C=C/c1ccc(Br)cc1)c1ccc(-n2cc(CN3CCN(c4cc5c(cc4F)c(=O)c(C(=O)O)cn5C4CC4)CC3)nn2)cc1 | 87.6%
Nc1c(C(=O)Nc2ccncc2)sc2nc3c(cc12)CCCCC3 | 71.5%
O=C(CCCCCCN1CC(=O)N2[C@@H](C3CCCCC3)c3[nH]c4ccccc4c3C[C@H]2C1=O)NO | 89.2%
COc1ccc2[nH]cc(-c3nc(-c4cn(C)c5ccncc45)cs3)c2c1 | 76.3%
O=C(/C=C\c1ccco1)/C=C/c1ccco1 | 101%
O=C1NC(=C(Cl)Cl)/C(=N/S(=O)(=O)N2CCCCC2)N1 | 110%
COc1ccc(C2=Nc3c(N)ncnc3NC(c3cccc(Nc4ccnc5cc(C(F)(F)F)ccc45)c3)C2)cc1 (stereo not given) | 61.9%
CC(C)(CO)N(CCO)CCO | 108%
CCOC(=O)c1c(C)c2c(n1C)CSc1cc(S(=O)(=O)c3ccccc3)c(=O)[nH]c1-2 | 27.2% [100 µM]
Clc1ccc(-c2cn3ccsc3n2)c(Cl)c1Cl | 91.8%
CS(=O)(=O)Cc1cnc(C2OCCO2)s1 | 98%

test system: SF-539 CNS; assay: as above; conditions: 10 µM unless noted

Structure (SMILES) | growth
O=c1ccc2nc(C(F)(F)F)nn(-c3ccccc3)c-2c1 | 92.8%
O=P(O)(O)OCC1OC(n2cnc3c(NCc4ccccc4)ncnc32)C(O)C1O (stereo not given) | 6.39% (active)
Cc1cc2nc(-c3c(-c4ccc(F)cc4)nc4sccn34)[nH]c2cc1C | 98.2%
CCOC(=O)N1CCN(S(=O)(=O)c2oc(-c3ccc(Cl)cc3)nc2C#N)CC1 | 89%
CCCCCCCCn1ccc2cc(NC(=O)Cn3cc(CN4CCN(CC)CC4)nn3)ccc21 | 82.7%
CC12CCC(/C(=C/NNc3ccc([N+](=O)[O-])cc3[N+](=O)[O-])C1=O)C2(C)C (stereo not given) | 102%
COc1ccc(/C(C)=C(\c2ccc(OCCN3CCCCCC3)cc2)c2ccc(OC(=O)c3ccccc3)cc2)cc1 | 45.2%
O=C(N/N=C/c1ccc([N+](=O)[O-])cc1)c1ccc2nc(-c3ccc(Cl)cc3)[nH]c2c1 | 41.7%
COc1cc(/C=C\c2cc(/C=C\c3ccc(O)c(OC)c3)n(C(=O)CNc3ccc(Cl)cc3)n2)ccc1O | 8.34% (active)
CN(C)c1ccc(-c2cc(-c3ccc(Nc4nc(Nc5ccc(Cl)cc5)nc(Nc5ccc(Cl)cc5)n4)cc3)nc(N)c2C#N)cc1 | 77.9%
Nc1ccc([N+](=O)[O-])cc1N=C/C=C/c1ccccc1 | 79%
Cc1nc2sc(C(=O)Nc3cccc(Cl)c3)c(N)c2cc1C(O)c1ccccc1 (stereo not given) | -3.45% (active)
COc1cc(C2=NN(C(C)=O)C(c3ccc(N(C)C)cc3)C2)cc(OC)c1OC (stereo not given) | 91.5%
COc1cc2c(cc1O)[C@@]1(C)[C@H](c3ccccc3Br)OC(=O)N1CC2 | 95.1%
CC1(C)CC[C@]2(C(=O)O)CC[C@]3(C)C(=CC[C@@H]4[C@@]5(C)C[C@@H](Cc6cn([C@@H]7O[C@H](CO)[C@@H](O)[C@H](O)[C@H]7O)nn6)[C@H](O)C(C)(C)[C@@H]5CC[C@]43C)[C@@H]2C1 | 101%
COc1cccc(Nc2ccnc3[nH]c4ccc([N+](=O)[O-])cc4c23)c1 | 48.9%
N#Cc1c(NC(=O)c2cccs2)[n+]([O-])c2ccc(Cl)cc2[n+]1[O-] | 108%
O=C1Nc2ccc(F)cc2/C1=N/c1nnc(Sc2ccccc2)s1 | 88.5%
COc1ccc(/C=C/C(=O)c2ccc(NC(=O)CSc3nnc(-c4cc(-c5ccccc5)nc5ccccc45)n3-c3ccccc3)cc2)cc1 | 97.8%
CCN1C(=O)N(CC)C2C1NN=C1SCC(=O)N12 (stereo not given) | 92.9%

Structure (SMILES) | growth
CC(=O)N/C(=C1/OC(C(O)C(O)C(O)CO)CN1C)[P+](c1ccccc1)(c1ccccc1)c1ccccc1 (stereo not given) | 97.6%
CCOC(=O)Nc1nc2ccc(SCC(C)C)cc2s1 | 12.3%
NNC(=S)N/N=C/c1ccccn1 | 11.2%
Cc1[nH]c(/C=C/C(=O)c2ccc(C(F)(F)F)c(F)c2)c(C)c1C(=O)NCC(C)C | 96%
N#Cc1c(N2CCOCC2)nc(=S)[nH]c1-c1ccccc1 | 91.3%
Cc1cc(N2CCCCC2)nc(N2CCN(CC(=O)Nc3ccc4c(ccn4Cc4ccccc4)c3)CC2)n1 | 80.3%
CC(C)c1ccc(C(=O)Nc2sc3cc(O)ccc3c2C#N)cc1 | 32.5%
O=C(/C=C/C12c3ccccc3C(c3ccccc31)C1C(=O)NC(=O)C12)c1ccccn1 (stereo not given) | -7.59% (active)
CC(C)CSc1oc(-c2ccccc2)nc1S(=O)(=O)c1ccccc1 | 101%
O=C(/C=C/c1ccc(Br)cc1)c1ccc(-n2cc(CN3CCN(c4cc5c(cc4F)c(=O)c(C(=O)O)cn5C4CC4)CC3)nn2)cc1 | 83%
Nc1c(C(=O)Nc2ccncc2)sc2nc3c(cc12)CCCCC3 | 73.2%
O=C(CCCCCCN1CC(=O)N2[C@@H](C3CCCCC3)c3[nH]c4ccccc4c3C[C@H]2C1=O)NO | 69.3%
COc1ccc2[nH]cc(-c3nc(-c4cn(C)c5ccncc45)cs3)c2c1 | -70.6% (active)
O=C(/C=C\c1ccco1)/C=C/c1ccco1 | 108%
O=C1NC(=C(Cl)Cl)/C(=N/S(=O)(=O)N2CCCCC2)N1 | 11.8%
COc1ccc(C2=Nc3c(N)ncnc3NC(c3cccc(Nc4ccnc5cc(C(F)(F)F)ccc45)c3)C2)cc1 (stereo not given) | 70%
CC(C)(CO)N(CCO)CCO | 97.4%
CCOC(=O)c1c(C)c2c(n1C)CSc1cc(S(=O)(=O)c3ccccc3)c(=O)[nH]c1-2 | 28.9% [100 µM]
Clc1ccc(-c2cn3ccsc3n2)c(Cl)c1Cl | 88%
CS(=O)(=O)Cc1cnc(C2OCCO2)s1 | 94.7%
